RXFP1 agonist: qHTS Assay for Agonists of the Relaxin Receptor RXFP1; Potency, µM (highest dose often 57.5 µM), usual class: activators; Relaxin receptor 1 (Homo sapiens), Q9HBX9; HEK293T-RXFP1 cAMP TR-FRET, 30 min; response scale: percent of porcine relaxin response, buffer zero; 0.3% of 370,000 active; AID 2676, 2010; active means well fitted activation curve with a large enough effect; inconclusive means small, poorly fitted or top-dose-only effect; further: nearly all actives have a fitted effect of over 60% in size
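Agonist response is measured as cAMP accumulation in an RXFP1-transfected HEK293T line under PDE4 inhibition. Values are scaled between buffer-only and 29 nM porcine relaxin, and EC50s come from standard Hill equation fits.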
gsp antag: qHTS for Antagonists of gsp, the Etiologic Mutation Responsible for Fibrous Dysplasia/McCune-Albright Syndrome: qHTS. gsp-mutant cells, cAMP HTRF, 30 min. Potency, µM (highest dose often 76.9 µM), actives largely listed as inhibitors. 0.4% of 340,000 active. AID 624288, 2012; calls by dose curve; cell line not stated here;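 further: intracellular cAMP measured with PDE inhibitor Ro 20-1724 present during compound exposure; nearly all actives have a fitted effect of over 65% in size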
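Cells in G418 medium, seeded 16-24 h, 37C; buffer exchange to DPBS + 1 mM CaCl2, 0.5 mM MgCl2, 0.05% BSA; cpds in DMSO + […] (300 uM stock), 30 min 37C; HTRF cAMP detection.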
TRPV1 agonist: HTS Assay for Compounds that Act as Agonists of the Vanilloid Receptor 1; TRPV1-expressing cells, Fluo-8 calcium influx, agonist mode; 0.19% of 320,000 active; AID 540275, 2011; activation, % at 8.33 µM; in the data active means activation above about 80%; inconclusive means between about 30% and that limit
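Fluo-8 calcium influx in TRPV1-expressing cells, kinetic read (ex 480/em 520 nm). Compound added and read 3 min for agonist activity, followed by capsaicin at EC20 final and 2 min further read for enhancement.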
RXFP1 antag: qHTS Assay for Antagonists of the Relaxin Receptor RXFP1 | AID 1259400, 2018 | activity change, negative = inhibition, % at 57.5 µM | 0.59% of 350,000 active | HEK293-RXFP1, relaxin-stimulated cAMP HTRF, 30 min; stronger effect = lower value;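 active means activity change of -60% or lower, but not beyond a set lower limit; inconclusive means change between -60% and -40%, or beyond the set limit; inactive means change above -40%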
TRPV1 PAM: HTS Assay for Compounds that Act as Potentiators of the Vanilloid Receptor 1; TRPV1-expressing cells, Fluo-8 calcium influx, capsaicin EC20 potentiation; potentiation, % at 8.33 µM; 0.02% of 320,000 active; AID 540277, 2011; in the data active means potentiation above about 80%; inconclusive means between about 30% and that limit
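TRPV1-expressing cells were cultured overnight at 35.5C and loaded with Fluo-8 calcium dye for 40 to 90 min at room temperature. After a 10 s baseline, compound was added and calcium influx was read kinetically for 3 min (ex 480/em 520 nm).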
gsp ag: qHTS for Agonist of gsp, the Etiologic Mutation Responsible for Fibrous Dysplasia/McCune-Albright Syndrome: qHTS; gsp mutant cells, cAMP HTRF, 30 min; 0.13% of 340,000 active; Potency, µM (top dose mostly 76.9 µM), actives largely listed as activators; AID 624287, 2012; active means well fitted activation curve with a large enough effect; inconclusive means small, poorly fitted or top-dose-only effect, or another doubt; inactive means no such curve, though single readings can be large or run the other way; cell line not stated here;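 further: phosphodiesterase inhibitor Ro 20-1724 added with compounds to block cAMP breakdown; nearly all actives have a fitted effect of over 60% in size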
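Cells in DMEM/10% FBS with G418 were pretreated with compounds in DMSO plus […] (300 uM stock) for 30 min at 37C. cAMP was measured by HTRF (cAMP-d2 plus anti-cAMP antibody-K) after 30 min at room temperature.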
Numbers stand for hits; – = inactive; ? = inconclusive; · = no result given; [ ] = remark or other dose. This is a sample that favours compounds with a hit; in the whole collection about 1.1% have one here.

SMILES | RXFP1 agonist | gsp antag | TRPV1 agonist | RXFP1 antag | TRPV1 PAM | gsp ag
O=C(CSc1nnc2c(n1)[nH]c1ccccc12)N1CCCCC1 | – | – | – | – | – | ?
CCOc1ccc(/C=C2\SC(=O)N(CCNC(=O)C3COc4ccccc4O3)C2=O)cc1OC (stereo not given) | – | 28µM | – | · | – | –
Cc1cccc(S(=O)(=O)Nc2nc3ccccc3nc2Nc2ccc3c(c2)OCO3)c1 | – | 28.2µM | – | – | – | –[15.4 µM]
O=C(C[C@H]1C(=O)N(C2CCCCC2)C[C@@H]1Cc1ccccc1)Nc1ccccc1 | – | – | 85 | · | – | ·
CN1CCN(c2nnc(-c3cccs3)c3ccccc23)CC1 | – | – | – | – | – | –[15.4 µM]
Cc1nc2ccccn2c1C(=O)NNC(=S)Nc1ccc(Cl)cc1 | – | – | – | – | – | –[15.4 µM]
O=C(NCc1ccc2c(c1)CCN2C(=O)c1ccc(F)cc1)c1cc2ccccc2[nH]1 | – | · | · | – | · | ·
O=C1C(=O)c2c(C(=O)c3ccccc3)coc2-c2ccccc21 | – | – | – | -78 | – | –
COc1ccccc1OCC(=O)c1[nH]c(C)c(C(C)=O)c1C | – | 25µM | – | – | – | –
Cc1cccc(N2C(=O)c3ccccc3C2=O)n1 | – | – | – | – | – | –[15.4 µM]
Cc1ccc(OCC(=O)NC2CC(C)(C)NC(C)(C)C2)cc1C | – | – | – | -82 | – | –
Cc1cccc2c1NC(=O)/C2=C\C(=O)c1cccs1 | – | – | – | -92 | – | –
COc1ccc(-n2c(=S)[nH]c3cc(C(=O)Nc4ccccc4OC)ccc3c2=O)cc1 | – | · | – | · | – | ·
O=C(Nc1ccccc1N1CCN(C(=O)c2ccccc2)CC1)c1ccc(Cl)cc1 | – | ? | ? | – | – | –
Brc1ccsc1-c1csc(-c2ccncc2)n1 | – | – | – | – | – | 17.8µM
Cc1csc(Sc2nc3c(c(=O)[nH]c(=O)n3C)n2Cc2ccccc2Cl)n1 | – | 40µM | – | – | – | –
CC(NC(=O)/C(C#N)=C/c1ccco1)c1ccccc1 (stereo not given) | – | – | – | – | – | –[15.4 µM]
Cc1cc(C)cc(NC(=O)C2CCN(S(=O)(=O)c3ccc4[nH]c(=O)ccc4c3)CC2)c1 | – | – | – | – | – | –
Cc1ccc(CNC(=O)C(C)n2nc(C)c3sc4ccccc4c3c2=O)cc1 (stereo not given) | 32µM | · | · | – | · | ·
O=C(C1CCCCC1)N1CCN(c2ccnc3cc(Cl)ccc23)CC1 | – | 35µM | – | – | – | –[15.4 µM]
C(=N\Nc1nc2ccccc2[nH]1)/c1ccccn1 | – | – | – | – | – | –
O=C(CCN1CCN(c2ccccc2)CC1)N/N=C/c1ccccc1OC(F)F | – | – | – | – | – | –
CN(c1ccccc1)S(=O)(=O)c1cccc(NC(=O)c2cccc(C#N)c2)c1 | – | – | – | – | – | –
CCOc1ccc(NC(=O)CCNS(=O)(=O)c2ccc3c(c2)CCCC(=O)N3)cc1 | – | · | · | · | · | ·
COc1ccc(-n2c(=O)c3ccc(C(=O)NCc4ccc(C)cc4)cc3n(CC(=O)Nc3ccc(F)cc3)c2=O)cc1 | 32µM | · | · | · | · | ·
Cc1ccc(NC(=O)N2CCN(c3ccc(Cl)c(Cl)c3)CC2)cc1 | – | · | · | – | · | ·
O=C(CSCc1ccc(F)cc1)N1CCc2c([nH]c3ccccc23)C1c1ccccc1 (stereo not given) | – | · | · | – | · | ·
Cc1cnc(NC(=O)c2ccc(OCC3CCCO3)cc2)s1 (stereo not given) | – | – | – | – | – | –[15.4 µM]

Assay outcomes deposited in PubChem by National Center for Advancing Translational Sciences (NCATS).
